Source: PubChem (National Center for Advancing Translational Sciences (NCATS))
Sampled rows, rich in hits. Any-hit rate of the full collection: about 19%.
DT40 TDP1 CPT: qHTS for Inhibitors of human tyrosyl-DNA phosphodiesterase 1 (TDP1): qHTS in cells in presence of CPT; actives 12% (n = 420,000); Potency, µM (titrated, usually from 46.2 µM), most hits filed as inhibitors; chicken DT40 Tdp1-/-;hTDP1 cells + 20 nM CPT, ATP luminescence, 48 h; note: nearly all actives have a fitted effect of over 55% in size
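Chicken DT40 Tdp1-/- cells complemented with human TDP1, 400 cells/well, exposed to compounds plus 20 nM camptothecin for at least 48 h at 37 C; viability read as ATP content by CellTiter-Glo luminescence.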
IL1B secr inh: qHTS for Inhibitors of Inflammasome Signaling: IL-1-beta AlphaLISA Primary Screen; THP-1 LPS/ATP IL-1B secretion, AlphaLISA, 16 h; stronger effect = lower value; activity change, % at 57.5 µM; actives 4.7% (n = 360,000); AID 743279, 2014; in the data active = activity change below about -50%; inconclusive = mostly about -30% to -49%
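THP-1 cells pretreated 1 hr with compounds (up to 57.5 uM final), then stimulated with LPS (250 ng/mL final) plus ATP (1.25 mM final); secreted IL-1B measured by AlphaLISA after 16 hr, decreased signal indicating inhibition.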
HT1080NT lethal: qHTS for induction of synthetic lethality in tumor cells producing 2HG: qHTS for the HT-1080-NT fibrosarcoma cell line; HT-1080-NT fibrosarcoma viability, CellTiter-Glo ATP luminescence, 48 h; actives 1.6% (n = 360,000); Potency, µM (highest dose often 46.1 µM), actives largely listed as cytotoxic;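 note: NT is the 2HG producing partner of a matched IDH1 knockdown line; nearly all actives have a fitted effect of over 55% in size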
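HT-1080-NT fibrosarcoma cells (2HG-overproducing), 750 cells/well in RPMI with 5% FBS, dosed after 2 h and incubated 48 h at 37C. CellTiter-Glo luminescence normalized to DMSO and no-cell wells; concentration-response curves fitted and classed.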
TDP1 cell noCPT: qHTS for Inhibitors of human tyrosyl-DNA phosphodiesterase 1 (TDP1): qHTS in cells in absence of CPT; AID 686978, 2013; Potency, µM (series often up to 46.2 µM), most hits filed as inhibitors; actives 15% (n = 420,000); DT40 Tdp1-/- hTDP1 cells, no CPT, ATP luminescence, 48 h; note: nearly all actives have a fitted effect of over 55% in size
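DT40 Tdp1-/-;hTDP1 cells, no CPT (DMSO vehicle only), 400 cells/well; compounds pin-transferred; ≥48 hr, 37 °C; CellTiter-Glo 30 min RT dark, luminescence read.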
HT1080 IDH1KD tx: qHTS for induction of synthetic lethality in tumor cells producing 2HG: qHTS for the HT-1080-IDH1KD cell line. Potency, µM (doses to about 46.1 µM), actives largely listed as cytotoxic. actives 2% (n = 360,000). AID 686971, 2013. HT-1080 IDH1 knockdown viability, ATP luminescence, 48 h
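After a 2 h attachment period, IDH1KD HT-1080 cells took pin-transferred compound for 48 h at 37 °C; ATP-based luminescence after 10 min room-temperature reagent incubation reported viability.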
A number is an active result; 0 = inactive; ? = inconclusive; - = not tested or not shown. Unless noted, calls come from the whole dose curve; as a rule, active = well fitted curve in the direction sought with a large enough effect; inconclusive = small, poorly fitted or top-dose-only effect, or another doubt; inactive = no such curve, though single readings can be large; an effect the other way counts as inactive or inconclusive.

SMILES | DT40 TDP1 CPT | IL1B secr inh | HT1080NT lethal | TDP1 cell noCPT | HT1080 IDH1KD tx
CC(C)(C)C1=C(C#N)C(c2ccncc2)C(C#N)=C(N)O1 (configuration not stated) | 18µM | 0 | 0 | 29µM | 0
O=C(Nc1ccccc1Cl)C1(c2ccccc2)CC1(Cl)Cl (configuration not stated) | 0 | 0 | 0 | 11.6µM | 0
COC(=O)c1c(O)cc(C(C)(C)C)n(-c2ccc(F)cc2)c1=O | 0 | 0 | 0 | 0 | 0
COc1ccc(NC(=O)N2CCCC3(CCN(C(=O)c4ccc(OC)cc4)CC3)C2)cc1 | 0 | - | - | 0 | -
CCOC(=O)[C@H]1[C@H]2COc3ccc(Cl)cc3[C@@H]2N2C(=O)c3ccc(Cl)cc3NC(=O)[C@@]12C | ? | 0 | ? | 18.4µM | 0
CCCC(CC)Sc1nc2c([nH]1)c(=S)n(C)c(=O)n2C (configuration not stated) | 3.7µM | 0 | 0 | 3.7µM | 0
COc1cccc(C(=O)NCCSCc2c(F)cccc2Cl)c1 | 0 | -65.2 | 0 | ? | 0
CN(c1ccccc1)S(=O)(=O)c1ccc(NC(=O)c2cc(=O)c3ccccc3o2)cc1 | 13µM | - | - | 16µM | -
CS(=O)(=O)Nc1ccc([N+](=O)[O-])cc1OC1CCCCC1 | 0 | - | - | ? | -
CCCCN(CC)Cc1ccc(CNC(=O)Nc2ccccc2)o1 | 18µM | 0 | 0 | 10µM | 14µM
O=C(Nc1ccc(O)c2c(=O)cc(-c3ccccc3Cl)oc12)c1cccc(Cl)c1 | ? | 0 | 0 | 0 | 0
CC(C)(C)N=C1NN=C(c2ccc(Cl)cc2)CS1 | ? | 0 | 0 | 18.4µM | 0
C[C@H]1CN([C@@H](C)CO)S(=O)(=O)c2ccc(Br)cc2O[C@@H]1CN(C)C(=O)Nc1ccc2c(c1)OCO2 | 0 | 0 | 0 | 0 | 0
C#CCN(C[C@H]1[C@H](OC(=O)Nc2c(C)noc2C)[C@H](OC(=O)Nc2c(C)noc2C)C[C@H]2C(=O)N(c3ccccc3)C(=O)[C@@H]12)S(=O)(=O)c1ccc(C)cc1 | 0 | 0 | 0 | 0 | 0
CC(=O)c1ccc(N2CCN(c3nc4ccccc4c4nc(-c5cccc(C)c5)nn34)CC2)cc1 | 0 | - | - | 0 | -
c1ccc(CCNCCCOc2cccc3ccccc23)cc1 | 0 | -101 | ? | ? | ?
COc1cc2nc(N(CCCN(C)C)C(=O)c3ccc(C(=O)c4ccccc4)cc3)sc2cc1OC | ? | -105 | 0 | ? | 0
COc1cccc(C2CC(=O)C3=C(C2)Nc2ccccc2N(C(=O)CCC(=O)O)C3c2ccc(F)cc2)c1 (configuration not stated) | 0 | 0 | 0 | 0 | 0
CCOC(=O)N1CCC(NC(=O)CSCc2nc(-c3ccc(OCC)cc3)oc2C)CC1 | ? | 0 | 0 | ? | 0
COc1ccc(NC(=O)c2ccc3c(=O)n4nc(Nc5cccc(Cl)c5C)sc4nc3c2)cc1 | 2.9µM | - | - | 3.3µM | -
Cc1cccc(Nc2ncc(NC(=O)c3cccc(F)c3)c(Nc3cccc(C)c3)n2)c1 | 7.3µM | - | - | 5.8µM | -
COc1cccc(CN2CCC(C(=O)Nc3ccc(-c4cccc(C)c4)cc3)CC2)c1O | 16.4µM | 0 | ? | 16.4µM | ?
COc1cc(/C=C(\C#N)C(N)=O)cc(CSc2nc3ccccc3s2)c1O | 15µM | - | - | 15µM | -
O=C(Cn1cc([N+](=O)[O-])cn1)NC1CCCCCC1 | 0 | 0 | 0 | 0 | 0
C(=C\c1ccccc1)/CN1CCN(C(c2cc3ccccc3o2)c2nnnn2C2CCCCC2)CC1 (configuration not stated) | 18µM | ? | 0 | ? | 0
